The supplement of paper PMC7411054

Assays:
Details in all cases: treatment time: 24 h
[1] = system: A549-ACTB-RAB5A; assay: lowest phenotypically active concentration; higher = less potent
Summary of the method: (§1)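 After 24 h at 0.3, 1, 3 or 9 µM, with four wells per treatment, fifteen gene-edited A549, HepG2 and WPMY1 reporter lines carrying BFP, GFP and RFP/FusionRed were imaged live. Each well's live-cell features were expressed relative to solvent control wells. Deviation required ≥3 of 4 wells past the 95th percentile of control Euclidean distances, and reproducibility a median replicate Pearson correlation over the 95th percentile of non-replicates. Phenotypic activity rested on both.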

[2] = system: A549-ACTB-RAB5A; assay: phenotypically active (imaging signature differs from DMSO and reproducible) at any of 0.3-9 uM (binary (1 = active, 0 = inactive)); higher = active
Summary of the method: as §1

[3] = system: A549-CANX-COX4; assay: as above
Summary of the method: as §1

[4] = system: A549-GM130-SQSTM1; assay: as above
Summary of the method: as §1

[5] = system: A549-TP53BP1-CLTA; assay: as above
Summary of the method: as §1

[6] = system: A549-TUBA1B-RELA; assay: as above
Summary of the method: as §1

[7] = system: HepG2-ACTB-RAB5A; assay: as above
Summary of the method: as §1

[8] = system: HepG2-CANX-COX4; assay: as above
Summary of the method: as §1

[9] = system: HepG2-GM130-SQSTM1; assay: as above
Summary of the method: as §1

[10] = system: HepG2-TP53BP1-CLTA; assay: as above
Summary of the method: as §1

[11] = system: HepG2-TUBA1B-RELA; assay: as above
Summary of the method: as §1

[12] = system: WPMY1-ACTB-RAB5A; assay: as above
Summary of the method: as §1

[13] = system: WPMY1-CANX-COX4; assay: as above
Summary of the method: as §1

[14] = system: WPMY1-GM130-SQSTM1; assay: as above
Summary of the method: as §1

[15] = system: WPMY1-TP53BP1-CLTA; assay: as above
Summary of the method: as §1

[16] = system: WPMY1-TUBA1B-RELA; assay: as above
Summary of the method: as §1

[17] = system: A549-CANX-COX4; assay: lowest phenotypically active concentration; higher = less potent
Summary of the method: as §1

[18] = system: A549-GM130-SQSTM1; assay: as above
Summary of the method: as §1

[19] = system: A549-TP53BP1-CLTA; assay: as above
Summary of the method: as §1

[20] = system: A549-TUBA1B-RELA; assay: as above
Summary of the method: as §1

C=CCc1ccc(O)c(-c2ccc(O)c(CC=C)c2)c1 [Honokiol]
9 µM: lowest phenotypically active concentration [1]
active: phenotypically active [2] 1
inactive: phenotypically active [3] 0 | phenotypically active [4] 0 | phenotypically active [5] 0 | phenotypically active [6] 0 | phenotypically active [7] 0 | phenotypically active [8] 0 | phenotypically active [9] 0 | phenotypically active [10] 0 | phenotypically active [11] 0 | phenotypically active [12] 0 | phenotypically active [13] 0 | phenotypically active [14] 0 | phenotypically active [15] 0 | phenotypically active [16] 0

O=C1NC(=O)C(c2ccccc2[N+](=O)[O-])=C1Nc1ccc(O)c(Cl)c1
inactive: phenotypically active [13] 0 | phenotypically active [14] 0 | phenotypically active [15] 0 | phenotypically active [16] 0
active: phenotypically active [2] 1 | phenotypically active [3] 1 | phenotypically active [4] 1 | phenotypically active [5] 1 | phenotypically active [6] 1 | phenotypically active [7] 1 | phenotypically active [8] 1 | phenotypically active [9] 1 | phenotypically active [10] 1 | phenotypically active [11] 1 | phenotypically active [12] 1
9 µM: lowest phenotypically active concentration [1] | lowest phenotypically active concentration [17] | lowest phenotypically active concentration [18] | lowest phenotypically active concentration [19] | lowest phenotypically active concentration [20]

COc1cc(C[C@H]2C(=O)OC[C@@H]2Cc2ccc(OC)c(OC)c2)ccc1O [Arctigenin]
active: phenotypically active [2] 1 | phenotypically active [3] 1 | phenotypically active [4] 1 | phenotypically active [5] 1 | phenotypically active [6] 1 | phenotypically active [7] 1 | phenotypically active [8] 1 | phenotypically active [9] 1 | phenotypically active [10] 1 | phenotypically active [11] 1
9 µM: lowest phenotypically active concentration [20]
inactive: phenotypically active [12] 0 | phenotypically active [13] 0 | phenotypically active [14] 0 | phenotypically active [15] 0 | phenotypically active [16] 0
3 µM: lowest phenotypically active concentration [1] | lowest phenotypically active concentration [17] | lowest phenotypically active concentration [18] | lowest phenotypically active concentration [19]

C#C[C@]1(OC(C)=O)CC[C@H]2[C@@H]3CCC4=CC(=NO)CC[C@@H]4[C@H]3CC[C@@]21CC [norgestimate]
inactive: phenotypically active [2] 0 | phenotypically active [3] 0 | phenotypically active [4] 0 | phenotypically active [5] 0 | phenotypically active [6] 0 | phenotypically active [7] 0 | phenotypically active [8] 0 | phenotypically active [9] 0 | phenotypically active [10] 0 | phenotypically active [11] 0 | phenotypically active [12] 0 | phenotypically active [13] 0 | phenotypically active [14] 0 | phenotypically active [15] 0 | phenotypically active [16] 0

Cc1cc2cc(NS(=O)(=O)c3ccc(C#N)cc3)ccc2n(C)c1=O
inactive: phenotypically active [2] 0 | phenotypically active [3] 0 | phenotypically active [4] 0 | phenotypically active [5] 0 | phenotypically active [6] 0 | phenotypically active [7] 0 | phenotypically active [8] 0 | phenotypically active [9] 0 | phenotypically active [10] 0 | phenotypically active [11] 0 | phenotypically active [12] 0 | phenotypically active [13] 0 | phenotypically active [14] 0 | phenotypically active [15] 0 | phenotypically active [16] 0
